CHO-K1 Ca ag – counter-screen for M1 agonists: effect in parental CHO-K1 cells. AID 602248, 2012. activation, % at 3 µM. Fluo-8 calcium fluorescence; scaled to maximal ATP response, vehicle zero. 360,000 compounds, 0.48% hits; in the data active = activation above about 15%;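 note: untransfected CHO-K1 host cells lacking M1 receptor as counterscreen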
CHO-K1 Ca antag – M1 antagonist counterscreen hit in parental CHO-K1 cells | inhibition, % at 3 µM | ATP-induced calcium, Fluo-8 fluorescence | AID 602250 | 360,000 compounds, 0.6% hits;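 active = inhibition above a per-plate cutoff, the plate's mean sample inhibition plus 3 SD, cut at about 24% in these data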;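 note: 0% = DMSO plus EC80 ATP and 100% = DMSO alone without ATP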
M1 PAM parental – nonselective calcium activators in parental CHO-K1 cells, primary screen, counter-screen for M1 PAM project, cell-based, Fluo-8 calcium fluorescence, full deck, 1536-well; ATP EC20; 0% at ATP EC20, 100% at ATP max; activation, % at 3 µM; 360,000 compounds, 0.02% hits;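 active = activation above the run cutoff, the mean activation of all test compounds plus 3 SD, cut at about 40% in these data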;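 note: peak over basal fluorescence ratio in a 140 s read after ATP addition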
CHRM4 antagonist – human M4 muscarinic receptor antagonists, primary screen, CHO cells, Fluo-8 calcium fluorescence. Muscarinic acetylcholine receptor M4 (Homo sapiens), P08173. CHO-hM4 cells, ACh EC80. inhibition, % at 3 µM. 360,000 compounds, 0.73% hits. AID 624125, 2012;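 active = inhibition above its plate's cutoff, the mean inhibition of sample wells plus 3 SD, cut at about 27% in these data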;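 note: 0% = acetylcholine EC80 with DMSO and 100% = DMSO without agonist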
Target sequence (P08173 whole entry, looked up): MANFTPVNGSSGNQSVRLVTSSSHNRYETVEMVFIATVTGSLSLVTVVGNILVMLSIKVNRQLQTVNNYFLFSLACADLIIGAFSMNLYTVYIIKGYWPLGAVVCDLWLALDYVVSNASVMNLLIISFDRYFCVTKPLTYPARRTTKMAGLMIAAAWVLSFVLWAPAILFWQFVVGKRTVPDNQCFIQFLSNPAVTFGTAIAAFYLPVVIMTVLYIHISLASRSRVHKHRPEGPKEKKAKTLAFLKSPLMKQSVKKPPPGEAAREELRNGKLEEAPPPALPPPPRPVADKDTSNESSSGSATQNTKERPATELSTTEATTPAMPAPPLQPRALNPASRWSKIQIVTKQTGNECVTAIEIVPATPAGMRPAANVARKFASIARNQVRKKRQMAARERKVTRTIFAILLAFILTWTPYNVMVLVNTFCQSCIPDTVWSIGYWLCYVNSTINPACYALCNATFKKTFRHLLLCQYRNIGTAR
M4 PAM – human M4 muscarinic receptor positive allosteric modulators, primary screen, CHO-K1 cells, Fluo-8 calcium fluorescence. 360,000 compounds, 0.4% hits. CHO-K1 hM4/Gqi5, ACh EC20; 0% = ACh EC20, 100% = maximal ACh. activation, % at 3 µM. Muscarinic acetylcholine receptor M4 (Homo sapiens), P08173;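 active = activation above its plate's cutoff, the mean activation of sample wells plus 3 SD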
M4 ag – human M4 muscarinic receptor agonists, primary screen, CHO-K1 cells, Fluo-8 calcium fluorescence; Muscarinic acetylcholine receptor M4 (Homo sapiens), P08173; CHO-K1 hM4/Gqi5; vehicle 0%, full acetylcholine response 100%; activation, % at 3 µM; 360,000 compounds, 0.14% hits;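 active = activation above the run mean over all test wells plus 3 SD, cut at about 32% in these data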;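 note: peak over basal fluorescence ratio per well then scaled between controls; 0% = DMSO wells and 100% = acetylcholine at EC100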
* hit, by the source's call. Shown are actives, neighbours in structure and some others; about 2% of the full set was active somewhere.

What do the screens show for `Cc1ccc(S(=O)(=O)NCCCNc2ccc([N+](=O)[O-])cc2)cc1`?
CHO-K1 Ca ag: 20.6*; CHO-K1 Ca antag: 18.0; M1 PAM parental: -0.6; CHRM4 antagonist: 12.3; M4 PAM: -11.2; M4 ag: 11.5

Results for COC(=O)C1=C(C)N(Cc2ccccc2)C(=NCC(C)C)N[C@H]1c1cccc(C(F)(F)F)c1 ?
CHO-K1 Ca ag: 4.0; CHO-K1 Ca antag: 9.8; M1 PAM parental: -4.2; CHRM4 antagonist: 20.8; M4 PAM: 4.8; M4 ag: 20.4

Results for COc1cc2c(cc1OC)C1(CCCCC1)CN(C)C2 ?
CHO-K1 Ca ag: 0.6; CHO-K1 Ca antag: -6.4; M1 PAM parental: 2.5; CHRM4 antagonist: -6.7; M4 PAM: -12.7; M4 ag: 1.0

How did Cc1cc2ncn(C3CC(=O)N(Cc4ccccc4)C3=O)c2cc1C (centres undefined) do in these assays?
CHO-K1 Ca ag: 16.7*; CHO-K1 Ca antag: -7.8; M1 PAM parental: -8.2; CHRM4 antagonist: 16.7; M4 PAM: -9.1; M4 ag: 22.2

How did CC(=O)Oc1ccc(C(=O)c2ccccc2)c(OC(C)=O)c1 do in these assays?
CHO-K1 Ca ag: 1.0; CHO-K1 Ca antag: 1.4; M1 PAM parental: 18.4; CHRM4 antagonist: 7.2; M4 PAM: -2.9; M4 ag: 0.0

What do the screens show for `Cc1cc(C)nc(/N=C(\N)Nc2ccc(CC(=O)OC(C)C)cc2)n1`?
CHO-K1 Ca ag: 37.5*; CHO-K1 Ca antag: 44.6*; M1 PAM parental: -31.0; CHRM4 antagonist: 82.7*; M4 PAM: -19.5; M4 ag: 112.8*

What do the screens show for `O=C(NC1CCCN(c2ccc(C(F)(F)F)cn2)C1)c1ccnc(Cl)c1` (centres undefined)?
CHO-K1 Ca ag: 1.1; CHO-K1 Ca antag: -1.2; M1 PAM parental: -0.7; CHRM4 antagonist: 5.0; M4 PAM: 19.8*; M4 ag: 4.2

Results for COc1ccc(NC(=O)COC(=O)CC2CCCC2)cc1 ?
CHO-K1 Ca ag: 0.8; CHO-K1 Ca antag: -9.3; M1 PAM parental: 9.8; CHRM4 antagonist: -7.2; M4 PAM: 3.5; M4 ag: 0.9

How did CCCc1ccc2oc(C(=O)N(Cc3nccn3C)C(C)C)c(C)c2c1 do in these assays?
CHO-K1 Ca ag: -0.2; CHO-K1 Ca antag: -10.1; M1 PAM parental: -6.9; CHRM4 antagonist: -28.0; M4 PAM: 16.6*; M4 ag: 1.8

Results for CSc1ccc(CN2CCC(Cc3ccccc3)CC2)cc1 ?
CHO-K1 Ca ag: 2.4; CHO-K1 Ca antag: -7.0; M1 PAM parental: 23.6; CHRM4 antagonist: 27.7*; M4 PAM: -17.8; M4 ag: 0.9

Results for CC1(C(=O)Nc2ccc(Cl)c(Cl)c2)CCN1C(=O)CC1CCCC1 (centres undefined) ?
CHO-K1 Ca ag: 0.2; CHO-K1 Ca antag: -13.6; M1 PAM parental: 1.5; CHRM4 antagonist: -16.2; M4 PAM: -3.5; M4 ag: -1.2

How did O=C(c1[nH]c(C(F)(F)F)nc1-c1ccccc1)N1CCN(c2ncc(C(F)(F)F)cc2Cl)CC1 do in these assays?
CHO-K1 Ca ag: 12.9; CHO-K1 Ca antag: -4.1; M1 PAM parental: 2.2; CHRM4 antagonist: 22.4; M4 PAM: -8.1; M4 ag: 37.2*

What do the screens show for `COc1cc(SC)ccc1C(=O)Nc1cccc(C2OCCCO2)c1`?
CHO-K1 Ca ag: 1.4; CHO-K1 Ca antag: -1.6; M1 PAM parental: 12.8; CHRM4 antagonist: 0.0; M4 PAM: -8.3; M4 ag: 4.2

Results for COc1ccccc1CNC1CCCc2ccccc21 (centres undefined) ?
CHO-K1 Ca ag: 2.2; CHO-K1 Ca antag: -8.2; M1 PAM parental: 14.7; CHRM4 antagonist: 29.6*; M4 PAM: -14.2; M4 ag: 1.0

What do the screens show for `C[C@H](CO)N1C[C@H](C)[C@H](CN(C)S(=O)(=O)c2ccccc2)Oc2ccc(NC(=O)NC3CCCCC3)cc2CC1=O`?
CHO-K1 Ca ag: 0.0; CHO-K1 Ca antag: -12.7; M1 PAM parental: 6.3; CHRM4 antagonist: 98.7*; M4 PAM: -17.4; M4 ag: -0.3

What do the screens show for `CCCOC1CCCN(C(=O)c2cc(COc3ccc(-n4cncn4)cc3)on2)C1` (centres undefined)?
CHO-K1 Ca ag: 8.1; CHO-K1 Ca antag: 2.3; M1 PAM parental: 4.0; CHRM4 antagonist: -7.0; M4 PAM: -2.9; M4 ag: 10.3

What do the screens show for `CCN(CC)C(=O)C(c1ccccc1)S(=O)(=O)N1CCOCC1` (centres undefined)?
CHO-K1 Ca ag: 0.6; CHO-K1 Ca antag: -5.6; M1 PAM parental: 22.9; CHRM4 antagonist: 8.9; M4 PAM: -3.6; M4 ag: 1.4

What do the screens show for `CCn1c(SCC(=O)NNC(=O)c2ccc(C)cc2)nnc1C(C)C`?
CHO-K1 Ca ag: 0.4; CHO-K1 Ca antag: -15.7; M1 PAM parental: 22.2; CHRM4 antagonist: -14.6; M4 PAM: 15.2*; M4 ag: 0.9

How did CCN1C(c2ccc(F)cc2)=CS/C1=C(/C#N)c1nnc2n1-c1ccccc1SC2 do in these assays?
CHO-K1 Ca ag: 6.8; CHO-K1 Ca antag: -8.4; M1 PAM parental: 3.6; CHRM4 antagonist: 3.4; M4 PAM: -9.6; M4 ag: 9.5

Results for COC(C[C@@H](O)[C@H](C)[C@@H](O)COCc1ccccc1)OC ?
CHO-K1 Ca ag: 0.8; CHO-K1 Ca antag: -10.3; M1 PAM parental: 14.4; CHRM4 antagonist: 36.5*; M4 PAM: -10.9; M4 ag: 2.9

What do the screens show for `O=C(COC(=O)c1ccc2c(c1)OCCO2)NCCc1ccc(F)cc1`?
CHO-K1 Ca ag: 0.3; CHO-K1 Ca antag: -18.0; M1 PAM parental: 0.1; CHRM4 antagonist: -20.0; M4 PAM: 6.4; M4 ag: 6.4

What do the screens show for `O=C(COC(=O)CC1CC2CCC1C2)Nc1ccc(Cl)c(S(=O)(=O)N2CCOCC2)c1` (centres undefined)?
CHO-K1 Ca ag: 8.3; CHO-K1 Ca antag: -15.7; M1 PAM parental: 9.3; CHRM4 antagonist: -7.6; M4 PAM: -5.4; M4 ag: 17.0

How did CCC(C)[C@H](NC(=O)N1CCCCC1)C(=O)OC (some centres undefined) do in these assays?
CHO-K1 Ca ag: 0.1; CHO-K1 Ca antag: 6.9; M1 PAM parental: -16.1; CHRM4 antagonist: -4.7; M4 PAM: -5.7; M4 ag: 0.8

Results for COc1ccccc1N1CCN(C(=O)c2cc3c(=O)n4cccc(C)c4nc3s2)CC1 ?
CHO-K1 Ca ag: 0.1; CHO-K1 Ca antag: -5.2; M1 PAM parental: 0.2; CHRM4 antagonist: 9.5; M4 PAM: 1.0; M4 ag: 0.9

How did CC(C)NS(=O)(=O)c1ccc(CCC(=O)N2CCCC2)cc1 do in these assays?
CHO-K1 Ca ag: -0.8; CHO-K1 Ca antag: 24.1*; M1 PAM parental: -16.1; CHRM4 antagonist: -6.1; M4 PAM: -4.0; M4 ag: 0.2
